# Assay outcomes (PubChem BioAssay)
# Rin1 Abl inh = inhibitors of Rin1-Abl protein binding, primary screen, biochemical, TR-FRET | Tyrosine-protein kinase ABL1 (Homo sapiens) + Ras and Rab interactor 1 (Homo sapiens), … | inhibition, % at 7.35 µM | actives 0.4% (n = 360,000) | AID 588664, 2011; in the data active means inhibition above about 5%, passing the limit was not always enough
# MBD2 DNA inh = inhibitors of MBD2 binding to methylated DNA, primary screen, biochemical, TR-FRET, DNA-binding domain, human | Methyl-CpG-binding domain protein 2 (Homo sapiens), Q9UBB5 | MBD2 binding to methylated oligonucleotide | inhibition, % at 4.4 µM | actives 0.31% (n = 370,000) | AID 686964, 2013; in the data active means inhibition above about 13%
# Target sequence (Q9UBB5 whole entry, looked up, the tested form may be a part): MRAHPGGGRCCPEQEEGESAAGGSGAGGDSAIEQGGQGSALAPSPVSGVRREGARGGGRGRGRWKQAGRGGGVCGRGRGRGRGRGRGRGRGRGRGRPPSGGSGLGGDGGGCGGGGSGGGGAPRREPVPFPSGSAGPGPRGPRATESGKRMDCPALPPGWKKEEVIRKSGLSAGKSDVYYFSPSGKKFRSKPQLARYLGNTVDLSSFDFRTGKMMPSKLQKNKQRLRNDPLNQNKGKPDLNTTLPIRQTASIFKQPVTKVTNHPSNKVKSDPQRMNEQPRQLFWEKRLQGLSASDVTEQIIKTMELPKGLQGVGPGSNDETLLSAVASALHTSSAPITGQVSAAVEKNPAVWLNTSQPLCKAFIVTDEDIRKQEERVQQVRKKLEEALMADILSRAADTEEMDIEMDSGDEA
# LEDGF integ inh = blockers of LEDGF/p75-dependent integrase strand transfer – biochemical, TR-FRET, high throughput, primary screen. HIV-1 integrase (with human LEDGF/p75). TR-FRET IN-LEDGF/p75 DNA integration, Eu/Cy5. inhibition, % at 3.7 µM. actives 0.64% (n = 370,000). AID 743269, 2014;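 active means inhibition above the screen-wide mean plus 3 SD, cut at about 13% in these data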;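 further: signal is the Cy5 over europium emission ratio at 671 and 618 nm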
# Neddylation inh = inhibitors of cullin neddylation, primary screen, biochemical, TR-FRET, uHTS, NAE and Ubc12. NEDD8-conjugating enzyme Ubc12 (Homo sapiens) + NEDD8-activating enzyme E1 regulatory …. calls only at 25 µM. actives 0.58% (n = 360,000). AID 651699, 2012; in the data active means inhibition above about 36%
# UHRF1 MBD2 ctr = UHRF1 methylated DNA binding inhibitors, primary screen, counter-screen for MBD2 inhibitor project, biochemical, TR-FRET, human UHRF1, single concentration. UHRF1 binding to methylated oligo. inhibition, % at 4.4 µM. actives 0.75% (n = 370,000). AID 687016, 2013;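 further: UHRF1 SRA domain binding a hemimethylated CpG hairpin DNA probe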
# proKLK7 act = proKLK7 zymogen activators, primary screen, biochemical, fluorescence intensity; Kallikrein-7 (Homo sapiens), P49862; purified proKLK7, EDANS-DABCYL substrate fluorescence; 100% is mature enzyme control, 0% vehicle; activation, % at 7 µM; actives 0.9% (n = 370,000);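 active means activation above the mean of all tested compounds plus 3 SD, computed per campaign excluding outliers beyond control limits, cut at about 13% in these data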
# Target sequence (P49862 whole entry, looked up): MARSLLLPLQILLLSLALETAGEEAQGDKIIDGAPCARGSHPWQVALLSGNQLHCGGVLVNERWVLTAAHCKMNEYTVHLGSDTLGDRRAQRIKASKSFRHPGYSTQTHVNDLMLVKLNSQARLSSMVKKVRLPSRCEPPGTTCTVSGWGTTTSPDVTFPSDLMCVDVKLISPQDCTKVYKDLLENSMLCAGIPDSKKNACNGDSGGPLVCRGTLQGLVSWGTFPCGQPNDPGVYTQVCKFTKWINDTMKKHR
# Rin1-Abl confirm = Rin1-Abl binding inhibitor retest, confirmation, biochemical, TR-FRET. purified proteins. inhibition, % at 7.35 µM. shares compounds with Rin1 Abl inh. actives 49% (n = 1,300); in the data active means inhibition above about 6.5%
# GFP quencher = GFP fluorescence inhibitors and quenchers, artefact control for Rin1-Abl interaction inhibitor project, biochemical. shares compounds with Rin1 Abl inh. inhibitors/quenchers counterscreen. inhibition, % at 6.75 µM. actives 8.5% (n = 1,300). AID 602125, 2011; in the data active means inhibition above about 6.5%;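 further: ABL1-eGFP fusion protein alone without its partner RIN1-SBP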
# Neddyl inh conf = blockade of NEDD8 conjugation to cullin – biochemical, TR-FRET, single concentration, confirmation; TR-FRET cullin neddylation biochemical assay; actives 13% (n = 1,800); AID 652217, 2013; calls only at 25 µM; shares compounds with Neddylation inh; in the data active means inhibition above about 40%;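 further: neddylation substrate is the cullin 1 ring ligase complex with SKP2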
# UHRF1 ctr MBD2 = UHRF1 methylated DNA binding inhibitors, counter-screen for MBD2 inhibitor project, biochemical, TR-FRET, human UHRF1; inhibition, % at 4.4 µM; UHRF1 binding to methylated oligonucleotide; actives 25% (n = 1,000); shares compounds with MBD2 DNA inh;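 further: UHRF1 SRA domain binding a labeled hemimethylated CpG hairpin DNA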
# MBD2 confirm = inhibitors of MBD2 binding to methylated DNA, confirmation, biochemical, TR-FRET, DNA-binding domain, human; shares compounds with MBD2 DNA inh; TR-FRET MBD2-DBD binding to methylated oligonucleotide; inhibition, % at 4.4 µM; actives 26% (n = 1,000); AID 720531, 2013; in the data active means inhibition above about 14%
# IN multimer act = HIV-1 IN multimer formation enhancers, counter-screen for LEDGF/p75 integration inhibitor project, biochemical, TR-FRET. TR-FRET HIV-1 integrase multimerization. actives 17% (n = 2,000). shares compounds with LEDGF integ inh. activation, % at 7.7 µM; in the data active means activation above about 8.9%
# TR-FRET interf = TR-FRET optical interference artefacts, confirmation, artefact control for LEDGF/p75-dependent integration inhibitor project, biochemical, HIV-1 IN multimerization. shares compounds with LEDGF integ inh. TR-FRET optical interference counterscreen. inhibition, % at 7.7 µM. 2,000 tested, under 10 active. AID 1053135, 2014;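 active means inhibition above the mean over all tested compounds plus 3 SD, which no compound reached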
# IN-LEDGF confirm = inhibitors of HIV-1 IN-LEDGF/p75 DNA integration, confirmation, biochemical, TR-FRET | shares compounds with LEDGF integ inh | TR-FRET LEDGF/p75-dependent HIV-1 integration | inhibition, % at 3.7 µM | actives 36% (n = 2,000) | AID 1053136, 2014; in the data active means inhibition above about 14%
# Numbers stand for hits; - = inactive; . = no result given; + = active, no number; ! = a repeat was not active. Only some compounds are listed: those with a hit (about 3.1% of all), similar ones and a draw of the others. Unless noted, no stated cut-off is given here; in the data, active means inhibition above about 21%; inactive means the rest.
SMILES,Rin1 Abl inh,MBD2 DNA inh,LEDGF integ inh,Neddylation inh,UHRF1 MBD2 ctr,proKLK7 act,Neddyl inh conf,others
CCc1ccc(-c2csc(NC(=O)C3CC(=O)N(c4ccc5c(c4)OCCO5)C3)n2)cc1 (stereo not drawn),-,-,-,+,-,-,-,
COc1ccc(C)cc1NC(=O)C1CCN(C(=O)Cc2ccccc2)CC1,-,-,-,-,-,-,.,
Cc1nn(CCc2nn[nH]n2)c2nc(-c3ccc(Br)cc3)cc(C(F)(F)F)c12,-,-,-,-,-,-,.,
C[C@@H]1CN([C@@H](C)CO)C(=O)c2cc(Br)cnc2O[C@H]1CN(C)C(=O)C1CCCCC1,-,-,-,-,-,-,.,
O=C(O)c1cccc(S(=O)(=O)NCc2cccs2)c1,-,-,-,-,-,-,.,
Cc1sc(-c2ccncc2)nc1OC(=O)c1ccc(Cl)cc1,-,-,-,-,-,-,.,
COc1ccc(C2CC(=O)C(c3ccc(C(F)(F)F)cc3)=CN2Cc2ccccc2)cc1 (stereo not drawn),.,-,-,.,-,-,.,
Cc1ccccc1NC(=O)C1CCCN1S(=O)(=O)c1ccccc1C(F)(F)F (stereo not drawn),-,-,-,-,-,-,.,
O=C(Nc1cccc2nsnc12)c1cccs1,-,-,-,.,-,-,-,
Nc1ccc(C(=O)O)c(O)c1,-,-,-,-,-,-,.,
COc1ccc(S(=O)(=O)N2c3cc(Cl)ccc3Oc3nc4ccccc4nc32)cc1,-,-,-,-,-,-,.,
CN1CCc2c(sc(NC(=O)c3ccc4ccccc4c3)c2C(N)=O)C1,-,.,.,-,.,.,.,
CN(C)CCCNc1ncnc2oc(-c3ccccc3)c(-c3ccccc3)c12,-,-,-,+,-,-,-,
CN1CCN(c2ccc(CNC(=O)C3Cc4c(-c5cccc(F)c5)ccnc4O3)cc2)CC1 (stereo not drawn),6.5,-,-,-,-,-,.,Rin1-Abl confirm=-;GFP quencher=-
Nc1ccc2c(Cl)cc(Cl)cc2c1,-,-,-,-,-,-,.,
CC(C)N(C(=O)Nc1ccc2nsnc2c1)C(C)C,.,-,51,.,-,-,.,IN multimer act=-;TR-FRET interf=-;IN-LEDGF confirm=75
C[C@@H]1O[C@@H](Oc2c(-c3cc(O)c(O)c(O)c3)oc3cc(O)cc(O)c3c2=O)[C@H](O)[C@H](O)[C@H]1O,44,-,55,-,-,-,.,Rin1-Abl confirm=45;GFP quencher=17;IN multimer act=53;TR-FRET interf=-;IN-LEDGF confirm=63
CCSC1=C(C#N)C2(CCCCC2)C2=C(CC(C)(C)CC2=O)N1,-,-,-,+,-,-,-,
CC1(C)CC2(CCO1)C(Nc1ccccc1)=NC(=S)N2CC(N)=O (stereo not drawn),-,-,-,+,-,-,-,
Cc1c(C(c2cccc([N+](=O)[O-])c2O)c2c(C)n(C)n(-c3ccccc3)c2=O)c(=O)n(-c2ccccc2)n1C,-,-,-,-,-,-,.,
COc1ccc(-c2cc(C(F)(F)F)n3nc(C(=O)N4CCCCC4)cc3n2)cc1OC,-,-,-,+,-,-,-,
O=C(O)c1ccccc1-c1ccc(C=c2sc3nc4cc(Br)cnc4n3c2=O)o1,-,55,29,-,95,-,.,UHRF1 ctr MBD2=72;MBD2 confirm=63;IN multimer act=-;TR-FRET interf=-;IN-LEDGF confirm=17
O=C1C(=O)N(Cc2cccnc2)C(c2cccc(O)c2)/C1=C(\O)c1ccc2c(c1)OCCO2 (stereo not drawn),-,-,-,-,-,-,.,
CN(C(=O)c1cccc(NC(=O)Cc2ccc(NC(=O)C3CCN(C(=O)C4CC4)CC3)cc2)c1)C1CCCCC1,-,-,-,-,-,-,.,
Cc1cc(NC(=O)Cc2cn(Cc3ccccc3)c3ccccc23)ccc1Oc1cccnc1,.,-,-,.,-,-,.,
SMILES,Rin1 Abl inh,MBD2 DNA inh,LEDGF integ inh,Neddylation inh,UHRF1 MBD2 ctr,proKLK7 act,Neddyl inh conf,others
CCCN1CCN(C(=O)Cn2ncc3c([nH]c4ccc(C)cc43)c2=O)CC1,-,-,-,+,-,-,-,
C[C@@H]1O[C@@H](Oc2c(-c3ccc(O)c(O)c3)oc3cc(O)cc(O)c3c2=O)[C@H](O)[C@H](O)[C@H]1O,18!,-,21!,-,-,-,.,Rin1-Abl confirm=12;GFP quencher=-;IN multimer act=16;TR-FRET interf=-;IN-LEDGF confirm=58
COC(=O)Cn1cnc2c(cnn2-c2ccc(C)cc2)c1=O,-,.,.,-,.,.,.,
CC(C)(C)c1ccc(-c2n[nH]c(=S)n2CCCN2CCOCC2)cc1,8.7,-,-,-,-,-,.,Rin1-Abl confirm=7.6;GFP quencher=-
CC1=NN(c2cccc(C(=O)O)c2)C(=O)/C1=C\C=C\c1ccco1,-,70,78,-,94,-,.,UHRF1 ctr MBD2=94;MBD2 confirm=56;IN multimer act=46;TR-FRET interf=-;IN-LEDGF confirm=72
O=C(CCSc1nc(-c2ccco2)cc(C(F)(F)F)n1)NCc1ccccn1,-,24.1,-,-,-,-,.,UHRF1 ctr MBD2=-;MBD2 confirm=-
Oc1cccc(/C=N/NC(=S)NCCN2CCOCC2)c1O,5.7,-,79,-,30,-,.,Rin1-Abl confirm=-;GFP quencher=-;IN multimer act=-;TR-FRET interf=-;IN-LEDGF confirm=-
Cc1ccc(S(=O)(=O)N(C)C)cc1NC(=O)C(C)N(C)CCOc1ccc(Cl)cc1 (stereo not drawn),-,-,-,-,-,-,.,
Nc1c(N(Cc2ccccc2)C(=O)COc2ccc([N+](=O)[O-])cc2)c(=O)[nH]c(=O)n1Cc1ccccc1,-,-,-,-,-,-,.,
